Assay outcomes from PubChem BioAssay.
This is a sample that favours compounds with a hit; in the whole collection about 31% have one here.
CYP2C19 act – human CYP2C19 activators, primary screen, biochemical, luminescence | Cytochrome P450 2C19 (Homo sapiens), P33261 | activation factor at 5 µM | recombinant CYP2C19, luciferin-H EGE luminescence; active compounds read high; 0 = fully inhibited enzyme, 1 = untreated enzyme | 96,000 tested, under 10 active;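 active = activation factor of at least 2 at 5 µM in the primary screen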;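 also: 0 = wells with 2.5 mM tranylcypromine and 1 = vehicle-only wells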
Target sequence (P33261 whole entry, looked up): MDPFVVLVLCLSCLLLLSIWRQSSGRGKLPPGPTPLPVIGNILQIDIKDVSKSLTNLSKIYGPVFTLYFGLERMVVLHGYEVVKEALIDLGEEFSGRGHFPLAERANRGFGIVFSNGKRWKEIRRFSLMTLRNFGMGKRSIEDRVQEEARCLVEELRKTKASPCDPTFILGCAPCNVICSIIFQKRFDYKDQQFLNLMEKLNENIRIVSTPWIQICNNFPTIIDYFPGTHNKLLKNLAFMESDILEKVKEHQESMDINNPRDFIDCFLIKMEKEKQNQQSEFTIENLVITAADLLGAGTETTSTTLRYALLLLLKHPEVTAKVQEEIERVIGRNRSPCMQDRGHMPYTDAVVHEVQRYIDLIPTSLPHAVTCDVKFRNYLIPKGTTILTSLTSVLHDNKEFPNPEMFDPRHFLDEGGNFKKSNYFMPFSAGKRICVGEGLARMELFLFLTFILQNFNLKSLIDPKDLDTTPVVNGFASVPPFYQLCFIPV
CYP2C19 inhib – blockers of cytochrome P450 2C19 activity – biochemical, luminescence, ADME assay, primary screen; P33261; CYP2C19 Supersomes, luciferin-H EGE luminescence, 30 min; inhibition, % at 5 µM; 96,000 tested, 21% active;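 active = CYP2C19 inhibition above a set limit at 5 µM in the primary screen, cut at about 50% in these data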;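 also: plate controls were negative control wells for no effect and 2.5 mM tranylcypromine positive control for full effect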
CYP2C9 activ – human CYP2C9 activators, primary screen, biochemical, luminescence. Cytochrome P450 2C9 (Homo sapiens), P11712. recombinant CYP2C9, luciferin-H conversion; active compounds read high; factor 1 = untreated enzyme, 0 = blocked. activation factor at 5 µM. 96,000 tested, 1.4% active. AID 1024, 2008;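 active = activation factor of 2 or more for CYP2C9 at a 5 µM dose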;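 also: 0 = sulfaphenazole-blocked wells and 1 = vehicle-only wells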
CYP2C9 inhib – blockers of cytochrome P450 2C9 activity – biochemical, luminescence, ADME assay, primary screen | P11712 | CYP2C9 Supersomes, luciferin-H conversion | inhibition, % at 5 µM | 96,000 tested, 20% active;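 active = blocking of liver enzyme CYP2C9 beyond about 50% at 5 µM, limit read from the data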
The depositor's hits bear a star.

SMILES | CYP2C19 act | CYP2C19 inhib | CYP2C9 activ | CYP2C9 inhib
CCOc1cccc(OCCCNCCCOC)c1 | 1.1 | -7.7 | 1 | -2.4
Cc1ccccc1-c1nnc(SCc2ccccc2)o1 | 0.3 | 72.7* | 0.4 | 58.9*
COc1ccc(Oc2ncnc3c2oc2ccc(Br)cc23)cc1 | 0.9 | 11.0 | 1 | 3.0
CC(=O)c1ccc(N2C(=O)NC3(CCCCC3)C2=O)cc1 | 0.7 | 25.6 | 1 | -0.3
CCOc1ccc(S(=O)(=O)NCC2CCCO2)c2cccnc12 (stereo not given) | 0.9 | 6.0 | 1 | 0.6
COc1ccc(NS(=O)(=O)c2ccc(NS(=O)(=O)c3ccc(SC)cc3)cc2)c(OC)c1 | 0.8 | 20.5 | 0.2 | 83.4*
COCCOC(=O)C1=C(N)OC2=C(C(=O)CCC2)C1c1cccnc1 (stereo not given) | 0.4 | 60.9* | 1 | -2.1
CCN(CC)S(=O)(=O)c1cccc(C(=O)OCC(=O)N2CC(=O)Nc3ccccc32)c1 | 0.7 | 33.5 | 0.3 | 65.5*
CCc1ccccc1NC(=O)CSC1=C(C#N)C(c2ccc3c(c2)OCO3)C2=C(CCCC2=O)N1 (stereo not given) | 0.5 | 51.4* | 0.2 | 80.0*
CCOC(=O)N1CCC(n2c(=S)[nH]c3cc(OC)c(OC)cc3c2=O)CC1 | 1 | 3.0 | 0.9 | 12.2
Cc1sc2ncnc(Sc3nnnn3-c3ccc(Cl)cc3)c2c1C | 0.9 | 10.3 | 0.9 | 14.2
CCN(CC)C(=O)c1ccc(S(=O)(=O)NCc2cccnc2)cc1 | 1.1 | -13.0 | 1.1 | -12.7
COC(=O)C1=C(C)N=C2SC(C#N)=C(N)N2C1c1cc(OC)c(OC)c(OC)c1 (stereo not given) | 0.1 | 86.8* | 0.1 | 93.2*
O=C(Nc1ccc2nn(-c3ccccc3)nc2c1)c1ccc2c(c1)OCCO2 | 0.4 | 58.9* | 0.4 | 55.5*
CC1(C)Cc2c(c(-c3ccccc3)nc(N3CCCC3)c2C(N)=O)CO1 | 1.1 | -10.6 | 1.1 | -11.8
O=C(c1cccnc1)N1CCN(Cc2cccc(Br)c2)CC1 | 0.1 | 94.3* | 0.7 | 27.1
CC(Sc1ccc(Cl)cc1)C(=O)NCc1cccnc1 (stereo not given) | 0.5 | 50.7* | 0.7 | 33.1
CC(C)(C)C1=Nn2c(nnc2C2CCCCC2)SC1 | 0.3 | 67.5* | 0.6 | 45.0
COc1ccc(NC(=O)CN2CCC(C)CC2)cc1 | 0.1 | 89.3* | 1 | 2.6
Cc1sc2nc(SCC(=O)C(C)(C)C)n(Cc3ccco3)c(=O)c2c1C | 0.9 | 12.5 | 0.3 | 72.9*
O=C(CCN1CCN(c2ccc(Cl)cc2)CC1)Nc1nccs1 | 0.9 | 13.8 | 1 | 2.8
O=C(NC(Cc1ccccc1)C(=O)NCc1ccccn1)c1ccco1 (stereo not given) | 0.7 | 25.7 | 0.9 | 6.8
S=C(c1ccc(-c2ccc(Cl)cc2)o1)N1CCCCC1 | 0.1 | 92.3* | 0.2 | 80.2*
COCCNC(=O)NC(=O)COC(=O)Cc1ccc2c(c1)OCCO2 | 1 | 2.3 | 1 | -2.1
Cc1cccc(OCC(=O)N2CCN(C(=O)c3cccs3)CC2)c1 | 0.4 | 61.5* | 0.4 | 59.0*
SMILES | CYP2C19 act | CYP2C19 inhib | CYP2C9 activ | CYP2C9 inhib
NC(=O)C1CCN(C(=O)C2c3ccccc3C(=O)N3CCc4ccccc4C23)CC1 (stereo not given) | 1 | -4.3 | 0.8 | 18.0
CCOC(=O)c1oc2ccccc2c1CSc1nnc(-c2ccco2)o1 | 0.9 | 14.1 | 0.3 | 68.6*
O=C(O)CNCC1COc2ccccc2O1 (stereo not given) | 1 | 1.2 | 0.9 | 7.7
COc1ccc(Cl)cc1NC(=O)Nc1cccc([N+](=O)[O-])c1C | 0.9 | 9.5 | 1 | 3.0
Cc1nn(Cc2ccccc2)c2c1C(c1cccc(Cl)c1)C(C#N)=C(N)O2 (stereo not given) | 0.1 | 85.1* | 0.1 | 90.8*
CN1CCN(S(=O)(=O)c2ccc(Br)s2)CC1 | 0.9 | 9.4 | 1 | 3.5
CC(CC(=O)Nc1cc([N+](=O)[O-])ccc1Cl)c1ccccc1 (stereo not given) | 0.5 | 51.4* | 0.9 | 6.9
COc1ccc2[nH]c(=O)c(CN(Cc3cccs3)S(=O)(=O)c3c(C)ccc4nsnc34)cc2c1 | 0.6 | 35.5 | 0.7 | 30.5
COc1cccc(CNC(=O)C(CCSC)NS(=O)(=O)c2ccc3c(c2)oc(=O)n3C)c1 (stereo not given) | 0.9 | 6.4 | 1 | 3.5
CC(=O)Nc1ccc(S(=O)(=O)N2CCC(c3nc4ccc(C)cc4[nH]3)CC2)cc1 | 0.7 | 27.5 | 0.8 | 23.3
O=S1(=O)CCN(Cc2ccc(Cl)cc2)CC1 | 0.7 | 31.6 | 1.1 | -5.4
CSc1nnc(-c2sc(-c3ccccc3)nc2C)n1C | 0.6 | 42.2 | 0.3 | 72.3*
N#Cc1c2n(c3c(=O)n(Cc4ccc(Cl)cc4)cnc13)CCCC2 | 0 | 99.9* | 0.4 | 62.4*
C/C(CC1CC(COCCC(C)C)OC1=O)=N\NC(N)=S (stereo not given) | 1 | -0.9 | 1.2 | -24.6
CC(C)Sc1nc(C(F)(F)F)cc(=O)n1-c1ccccc1 | 0.8 | 17.5 | 1.1 | -5.4
CC(C)NC(=O)c1onc(CSc2ccc(F)cc2)c1C(=O)O | 0.9 | 8.8 | 1 | 3.5
CCNC(=O)COn1c(SCC(=O)NCC)nc2ccccc2c1=O | 0.8 | 24.5 | 0.8 | 16.1
CCOC(=O)CC1ON(C)C(=O)N1c1ccc(Cl)cc1Cl (stereo not given) | 0 | 98.6* | 0.5 | 46.1
O=C(Cn1cc(C(=O)C2CC2)c2ccccc21)NC1CCCC1 | 1 | -1.6 | 0.6 | 43.1
CN(CC(=O)Nc1cccnc1)S(=O)(=O)c1cc(Cl)ccc1Cl | 0.2 | 80.1* | 0.5 | 48.1
O=[N+]([O-])c1ccc(NC(=S)N/C(=N/CS(=O)(=O)c2ccccc2)c2ccccc2)cc1 | 0.7 | 28.8 | 0.4 | 57.8*
O=C(C1CCN(S(=O)(=O)c2cccc3cccnc23)CC1)N1CCn2c1nc1ccccc12 | 0.6 | 40.2 | 1.4 | -38.6
Cc1cccc(C)c1NC(=O)CSc1nnc(Cn2nnc(-c3ccccc3)n2)n1-c1ccccc1 | 0.3 | 74.5* | 0.1 | 92.2*
COc1ccc(C2C(C(=O)Nc3cccc(C)n3)c3ccccc3C(=O)N2C)cc1OC (stereo not given) | 1 | 4.4 | 0.8 | 17.2
COC(=O)C(CC(C(=O)OC)C(=O)OC)C(=O)OC | 0.9 | 6.5 | 0.9 | 6.9
SMILES | CYP2C19 act | CYP2C19 inhib | CYP2C9 activ | CYP2C9 inhib
CSc1nc2ccc(NC(=O)C3CC(=O)N(Cc4ccccc4)C3)cc2s1 (stereo not given) | 0.8 | 15.9 | 0.7 | 33.2
COc1ccc(NC(=O)CN2CCN(C3c4ccccc4-c4ccccc43)CC2)cc1 | 0.4 | 58.7* | 0.1 | 94.7*
Cc1ccc2nc(-c3ccccn3)cc(C(=O)N3CCN(c4ncccn4)CC3)c2c1 | 0.8 | 19.8 | 0.5 | 53.6*
Cc1cc(C)c(NC(=O)CCCC(=O)O)c(Cl)c1 | 1 | 0.3 | 1.1 | -10.6
CCn1c2ccccc2c2cc(NC(=O)CSc3nnc(-c4cccc(C)c4)o3)ccc21 | 0.4 | 63.4* | 0.4 | 64.2*
CC(=O)Nc1ccc(S(=O)(=O)N2CCN(CCCOc3ccccc3Cl)CC2)cc1 | 0.3 | 67.9* | 0.5 | 48.4
O=C1C2CCCN2C(c2ccc(F)c(F)c2)N1c1cccc(Cl)c1 (stereo not given) | 0.5 | 50.5* | 0.6 | 40.8
C=CCn1c(C)cc(C(=O)CSc2nc3ccccc3o2)c1C | 0.4 | 64.5* | 0.7 | 25.3
Cc1ccc(S(=O)(=O)N2CCCN(S(=O)(=O)c3ccc4c(c3)OCCO4)CC2)cc1 | 0.7 | 26.7 | 2.7* | -171.1
